Laboratory results taken from PubChem BioAssay AID2762 (National Center for Advancing Translational Sciences (NCATS), 2010).
Records with an inconclusive call do not appear. Calls of active or inactive are those of the source. The call rests on the fitted dose curve; in most records, active means well fitted inhibition curve with a large enough effect; inconclusive means small, poorly fitted or top-dose-only effect, or effect the other way; inactive means no such curve, though single readings can be large or run the other way.

Each molecule was assayed against Nuclear receptor ROR-gamma (Mus musculus) (UniProt P51450) (assay: Concentration response confirmation assay for inhibitors of ROR gamma transcriptional activity). Settings: Drosophila S2 Gal4-RORgamma UAS-luciferase, 20 h; series mostly up to 46.1 µM.
Text: NIH Molecular Libraries Probe Production Network [MLPCN] NIH Chemical Genomics Center [NCGC] MLPCN Grant: R03 DA026211-01 Assay Provider: Dan Littman, New York University Assay Overview: The retinoic acid-related orphan receptor (ROR) gamma is a transcription factor that has a central role in the differentiation of Th17 cells, a subset of T helper cells that secrete the inflammatory cytokines IL-17, IL-17F, and IL-22. Th17 cells have been implicated in graft versus host disease, autoimmune disease and asthma. ROR gamma is induced in naive T helper cells in the presence of TGF-beta combined with IL-6, IL-21, or IL-23, and thereafter directs the expression of the Th17 lineage cytokines. To study the mechanism of action of ROR gamma, an insect cell-based assay was screened. This Drosophila Schneider cell line was stably transfected with two vectors: a gene expressing a fusion of the Gal4 DNA binding domain and ROR gamma transactivation domain under the control of the metallothionine promoter and a Photinus luciferase reporter regulated by the Gal4 binding site enhancer, UAS. […] Small molecule inhibitors of ROR gamma activity are detected by a decrease in luciferase reporter activity.
Assay Protocol Summary: For screening, 600 cells in 4 uL/well were dispensed into white solid 1536-well plates (Grenier) using a solenoid-based dispenser. Following transfer of 23 nL compound or DMSO vehicle by a pin tool, the plates were incubated 1 hr at ambient temperature, and 1 uL/well copper sulfate (700 uM final concentration) was added. The plates were centrifuged 15 s at 1000 RPM and incubated 20 hr at ambient temperature. After addition of 1.5 uL Photinus luciferase detection reagent, the plates were incubated 10 min at ambient temperature and then read by an ViewLux (Perkin Elmer) to detect luminescence. Keywords: NIH Roadmap, MLPCN, MLI, MLSMR, qHTS, NCGC, qHTS, nuclear hormone receptor, retinoic acid-related orphan receptor, ROR gamma

Nuclear receptor ROR-gamma (Mus musculus), sequence (P51450 whole entry, looked up, the tested form may be a part): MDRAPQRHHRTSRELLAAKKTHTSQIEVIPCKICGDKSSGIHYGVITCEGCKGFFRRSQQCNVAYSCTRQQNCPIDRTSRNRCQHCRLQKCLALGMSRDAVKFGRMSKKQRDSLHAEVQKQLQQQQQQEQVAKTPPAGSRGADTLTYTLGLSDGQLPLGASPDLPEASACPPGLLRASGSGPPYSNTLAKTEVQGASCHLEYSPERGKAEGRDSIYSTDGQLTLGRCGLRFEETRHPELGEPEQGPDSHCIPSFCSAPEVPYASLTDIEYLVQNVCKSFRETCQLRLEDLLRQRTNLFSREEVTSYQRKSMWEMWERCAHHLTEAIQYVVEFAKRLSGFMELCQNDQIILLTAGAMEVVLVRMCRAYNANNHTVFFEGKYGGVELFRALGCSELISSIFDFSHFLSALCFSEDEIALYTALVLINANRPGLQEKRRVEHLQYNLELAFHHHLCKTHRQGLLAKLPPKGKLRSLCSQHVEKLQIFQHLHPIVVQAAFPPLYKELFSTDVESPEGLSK

Row | SMILES | Potency
1 | O=C(Nc1ncc(Cc2ccccc2)s1)C1=NCCN1 | 9.96 µM (active)
2 | Cc1nc2ccccc2c(=O)n1-c1cc([N+](=O)[O-])cc([N+](=O)[O-])c1 | inactive
3 | Cn1ncnc2c(=O)n(C)c(=O)nc1-2 | 0.996 µM (active)
